Among the data in PubChem BioAssay (NCI) are growth inhibition values, retold here.

Compounds without any hit were thinned out: in the full panel of roughly 79,000, 15% have a hit. Values without a mark were called inactive. Activity calls are given as the source filed them. Cut-off read from the data, not from the text of the source: active = growth inhibition above about 70%; inactive = the rest.

One assay in a line: NCI Yeast Anticancer Drug Screen. Data for the mgt1 strain (AID 153). The following applies: S. cerevisiae mgt1 mutant growth inhibition; at 100.0 µM; active compounds read high. The essentials:
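In the mgt1 strain, test compounds were added and growth inhibition was determined relative to vehicle-treated controls.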
Take `CCCc1cc(C(=O)OCC)cc(CCC)c1O`: the growth inhibition is 97% (active).
With `CC(C)[N+]([O-])(CCCNc1c2ccccc2nc2cccc([N+](=O)[O-])c12)C(C)C`, the growth inhibition is 98% (active).
In the case of `COc1cc2c3c(cccc3c1)C(=O)N(CCN(C)C)C2=O`, the growth inhibition is -7%.
Still for that read-out and setting: then `NC(=O)NN=C(CS)CS`, with 66%; and `Cc1ccc(NC(=O)/C(Cl)=C(\Cl)C(=O)O)cc1C`, with 99% (active).
For the compound `CCN(CC)CC[n+]1ccc2c(C)c3[nH]c4ccc(O)cc4c3c(C)c2c1`, the growth inhibition is 8%.
As for `CC(CC(C)(C)[N+](C)(C)C)[N+](C)(C)C` (stereo not drawn), the growth inhibition was 0%.
On the same count and under the same terms, as for `COc1ccc(OC)c2cc3ccccc3cc12`, the figure is 24%; as for `Nc1ncncc1C(C1=C(O)COC1=O)C1=C(O)COC1=O`, -2%.
Turning to `CSC1=NNC(SC)=NN1`, the growth inhibition is 99% (active).
`Cc1c(Cl)ccc2c1S(=O)(=O)c1cccc(Cl)c1-2`: the growth inhibition was -8%.
Still for that read-out and setting: as for `[O-][n+]1c2ccc(O)cc2nc2ccc(Cl)cc21`, the figure is 81% (active).
Still for that read-out and setting: then `COc1ccc2ccc3ccccc3c2c1C=O`, with 74% (active); and `Nc1ccc2c(c1)C(=O)c1cccc(N)c1C2=O`, with 81% (active).
Take `O=C(c1ccc(Cl)cc1Cl)C(Cl)Cl`: the growth inhibition was 99% (active).
On the same count and under the same terms, then `COc1cc(C(=O)/C=C/c2ccccc2O)ccc1O`, with 98% (active); and `O=Cc1cccc2ccc3ccccc3c12`, with 98% (active).
Take `O=C(Nc1ccc(Cl)cc1)OCC#CCCl`: the growth inhibition is 98% (active).
In the case of `Cn1ccnc1Oc1ccc(Cl)cc1`, the growth inhibition was 98% (active).
With `c1ccc2c(c1)C(=NCCCN1CCCCCC1)c1cccn1-2`, the growth inhibition is 97% (active).
On the same count and under the same terms, then `C/C(=N\O)C1CC2C=C(C#N)C1N(Cc1ccccc1)C2` (stereo not drawn), with -1%.
For `O=[N+]([O-])C(=C(Sc1ccccc1)Sc1ccccc1)C(Cl)=C(Cl)Cl`, the growth inhibition is 74% (active).
As for `CCCCCCCCCC/C=C\C(=O)O`, the growth inhibition is 98% (active).
In the case of `COc1ccc(N=C2C(=O)Nc3ccc(Br)cc32)cc1`, the growth inhibition is 1%.
Same read-out and setting: as for `COc1ccccc1C(=O)OCC1CCCN2CCCCC12` (stereo not drawn), the figure is 98% (active); as for `CC(C)(Br)C(=O)/C=C/c1ccc(Cl)c(Cl)c1`, 0%; as for `Nc1ccccc1CC(O)C(=O)O` (stereo not drawn), 95% (active).
Take `CC(=O)N/N=C/C(C)(C)C(C)(C)/C=N/NC(C)=O`: the growth inhibition is 6%.
Regarding `CN(C)c1nc2sc3c(c2c(=O)o1)CCCC3`, the growth inhibition is 31%.
`CC(C)OC(=O)Oc1ccccc1OC(=O)OC(C)C`: the growth inhibition is 4%.
On the same count and under the same terms, as for `Cc1ccc(N)c(S)c1`, the figure is 99% (active); as for `O=C(O)c1ccccc1NC(=S)c1ccccc1`, 81% (active).
For `COC(=O)c1ccc(NCC2=CC(=O)C=CC2=O)cc1O`, the growth inhibition is 91% (active).
As for `NC(N)=N/N=C\c1c2ccccc2cc2ccccc12`, the growth inhibition is 95% (active).
In the case of `COC(=O)CSSCc1ccc([N+](=O)[O-])cc1`, the growth inhibition is 98% (active).
Still for that read-out and setting: then `CCS(=O)(=O)c1ccc(/C=C/C=N/NC(=S)NCC(C)C)cc1`, with 44%.
Same read-out and setting: then `N#CC(C(=O)Nc1ccccc1)C1=C(Cl)C(=O)c2ccccc2C1=O` (stereo not drawn), with 97% (active); and `C[C@H](CCC(=O)NN)[C@H]1CC[C@H]2[C@@H]3CC[C@@H]4C[C@H](O)CC[C@]4(C)[C@H]3CC[C@]12C`, with 2%; and `CC[n+]1ccc2c(C)c3[nH]c4ccc(O)cc4c3c(C)c2c1`, with 14%.

A further assay in a line: NCI Yeast Anticancer Drug Screen. Data for the rad50 strain (AID 155).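 Note: 0% = growth of vehicle-only cultures of the same strain.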 The following applies: S. cerevisiae rad50 strain growth inhibition; at 1.2 µM; active compounds read high. The essentials: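 Yeast carrying a defined DNA repair defect were exposed to test compounds, and growth was compared with vehicle-treated controls to give percent inhibition.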
In the case of `CCCc1cc(C(=O)OCC)cc(CCC)c1O`, the growth inhibition was -8%.
Same read-out and setting: then `CC(C)[N+]([O-])(CCCNc1c2ccccc2nc2cccc([N+](=O)[O-])c12)C(C)C`, with 24%; and `COc1cc2c3c(cccc3c1)C(=O)N(CCN(C)C)C2=O`, with 10%; and `NC(=O)NN=C(CS)CS`, with 1%.
For `Cc1ccc(NC(=O)/C(Cl)=C(\Cl)C(=O)O)cc1C`, the growth inhibition was 2%.
The same measure, in the same setting: then `CCN(CC)CC[n+]1ccc2c(C)c3[nH]c4ccc(O)cc4c3c(C)c2c1`, with 13%; and `CC(CC(C)(C)[N+](C)(C)C)[N+](C)(C)C` (stereo not drawn), with 1%.
Regarding `COc1ccc(OC)c2cc3ccccc3cc12`, the growth inhibition is -1%.
For `Nc1ncncc1C(C1=C(O)COC1=O)C1=C(O)COC1=O`, the growth inhibition was 2%.
With `CSC1=NNC(SC)=NN1`, the growth inhibition was -4%.
For the compound `Cc1c(Cl)ccc2c1S(=O)(=O)c1cccc(Cl)c1-2`, the growth inhibition is -22%.
On the same count and under the same terms, as for `[O-][n+]1c2ccc(O)cc2nc2ccc(Cl)cc21`, the figure is 6%.
Same read-out and setting: as for `COc1ccc2ccc3ccccc3c2c1C=O`, the figure is 0%.
Regarding `Nc1ccc2c(c1)C(=O)c1cccc(N)c1C2=O`, the growth inhibition was 10%.
For the compound `O=C(c1ccc(Cl)cc1Cl)C(Cl)Cl`, the growth inhibition is 11%.
The same measure, in the same setting: as for `COc1cc(C(=O)/C=C/c2ccccc2O)ccc1O`, the figure is 10%.
Still for that read-out and setting: then `O=Cc1cccc2ccc3ccccc3c12`, with -7%.
`O=C(Nc1ccc(Cl)cc1)OCC#CCCl`: the growth inhibition is -4%.
Same read-out and setting: then `Cn1ccnc1Oc1ccc(Cl)cc1`, with -9%; and `c1ccc2c(c1)C(=NCCCN1CCCCCC1)c1cccn1-2`, with -3%; and `C/C(=N\O)C1CC2C=C(C#N)C1N(Cc1ccccc1)C2` (stereo not drawn), with -3%.
For `O=[N+]([O-])C(=C(Sc1ccccc1)Sc1ccccc1)C(Cl)=C(Cl)Cl`, the growth inhibition was 4%.
Still for that read-out and setting: then `CCCCCCCCCC/C=C\C(=O)O`, with 15%; and `COc1ccc(N=C2C(=O)Nc3ccc(Br)cc32)cc1`, with -14%.
Regarding `COc1ccccc1C(=O)OCC1CCCN2CCCCC12` (stereo not drawn), the growth inhibition was 8%.
Consider `CC(C)(Br)C(=O)/C=C/c1ccc(Cl)c(Cl)c1`, for which the growth inhibition is 4%.
The same measure, in the same setting: as for `Nc1ccccc1CC(O)C(=O)O` (stereo not drawn), the figure is 3%; as for `CC(=O)N/N=C/C(C)(C)C(C)(C)/C=N/NC(C)=O`, -13%.
Same read-out and setting: as for `CN(C)c1nc2sc3c(c2c(=O)o1)CCCC3`, the figure is 3%; as for `CC(C)OC(=O)Oc1ccccc1OC(=O)OC(C)C`, -5%; as for `Cc1ccc(N)c(S)c1`, -34%.
On the same count and under the same terms, then `O=C(O)c1ccccc1NC(=S)c1ccccc1`, with -3%; and `COC(=O)c1ccc(NCC2=CC(=O)C=CC2=O)cc1O`, with 12%; and `NC(N)=N/N=C\c1c2ccccc2cc2ccccc12`, with -16%.
Take `COC(=O)CSSCc1ccc([N+](=O)[O-])cc1`: the growth inhibition was 4%.
On the same count and under the same terms, as for `CCS(=O)(=O)c1ccc(/C=C/C=N/NC(=S)NCC(C)C)cc1`, the figure is 6%; as for `N#CC(C(=O)Nc1ccccc1)C1=C(Cl)C(=O)c2ccccc2C1=O` (stereo not drawn), 4%; as for `C[C@H](CCC(=O)NN)[C@H]1CC[C@H]2[C@@H]3CC[C@@H]4C[C@H](O)CC[C@]4(C)[C@H]3CC[C@]12C`, 1%.
In the case of `CC[n+]1ccc2c(C)c3[nH]c4ccc(O)cc4c3c(C)c2c1`, the growth inhibition is -24%.
